Data reported in PubChem BioAssay AID1986 (Sanford-Burnham Center for Chemical Genomics, 2009).
In all, about 290,000 compounds went through this assay and about 890 (0.31%) were called active. Rule as the data show it: active = inhibition mostly above about 52% (no sharp cut-off); inactive = mostly below about 76%. The list comes from a sample in which actives are over-represented; it also holds similar structures and randomly drawn compounds.

Assay: inhibitors of HIV fusion peptide binding, primary screen, biochemical, uHTS, fluorescence dequenching (AID 1986)
Conditions: cell-free peptide binding, 30 min, stronger effect = higher value
[1] = measured here: repeat confirmation average inhibition, at 18.6 µM

Row | Compound | inhibition (at 20 µM) | inhibition [1] [%]
1 | Cc1ccc(OCCn2cccc2/C=C2/C(=O)NC(=O)N(Cc3ccco3)C2=O)cc1 | 23.5% (inactive) | –
2 | CN1/C(=C\C=Nc2ccccc2)C(C)(C)c2ccccc21 | 0.8% (inactive) | –
3 | Cc1cc(=O)oc2cc3c(cc12)CCCN3 | 0.7% (inactive) | –
4 | Cc1ccccc1N1C(=O)NC(=O)/C(=C\c2ccc3c(c2)CCCN3Cc2ccccc2)C1=O | 15.8% (inactive) | –
5 | Fc1ccccc1N1CCN(Cc2c(F)cccc2F)CC1 | -0.2% (inactive) | –
6 | CCN(CC)c1ccc(/C=C2/C(=O)NC(=O)N(CC3CCCO3)C2=O)cc1 (stereo not drawn) | 22.9% (inactive) | –
7 | Cc1cc2c(C(F)(F)F)cc(=O)oc2c2c1NCCC2 | 51.9% (active) | 56.2
8 | Cn1cc(C=C(C#N)C#N)c2ccccc21 | 72.4% (active) | 90.2
9 | C=CCc1cc(C=C2C(=O)N(C)C(=O)N(C)C2=O)cc(OCC)c1OCc1ccccc1 | 11.3% (inactive) | –
10 | COc1ccc(CN2CCN(c3ccccc3)CC2)c(C)c1C | -1.3% (inactive) | –
11 | C=CCn1c(O)c(C(C)=NCCCn2ccnc2)c(=O)[nH]c1=O | 0.6% (inactive) | –
12 | CCN(CC)c1ccc(/C=C2\C(=O)NC(=O)N(CC3CCCO3)C2=O)cc1 (stereo not drawn) | 48.8% (inactive) | –
13 | CCOP(=O)(OCC)C(O)c1ccc(Br)cc1 (stereo not drawn) | -1% (inactive) | –
14 | CN(C)C(=O)Oc1ccc(-c2cn3cc(Cl)ccc3n2)cc1 | -0.5% (inactive) | –
15 | CCOc1ccc(N2C(=O)/C(=C\c3cccs3)C(=O)NC2=S)cc1 | 55.7% (active) | –
16 | CCOC(=O)c1c(C)n(C(C)C)c2ccc(OC)cc12 | -1.3% (inactive) | –
17 | CCN1CCN(c2ccc(N)cc2C)CC1 | -1.1% (inactive) | –
18 | c1cc(CCN2CCCC2)ccn1 | 1.8% (inactive) | –
19 | CCc1ccc(N2C(=O)NC(=O)/C(=C/c3cccn3CCOc3ccc(C(C)CC)cc3)C2=O)cc1 (stereo not drawn) | 53.2% (active) | –
20 | COc1ccccc1N1C(=O)NC(=O)/C(=C/c2ccc([N+](=O)[O-])s2)C1=O | 42.7% (inactive) | –
21 | COc1cccc(CNC(=O)CCC(=O)N2C[C@H]3C[C@H](C2)c2cccc(=O)n2C3)c1OC | 1.4% (inactive) | –
22 | O=C(C(Cc1ccccc1)NS(=O)(=O)c1cccc2nsnc12)N1CCC2(CC1)OCCO2 (stereo not drawn) | 103% (active) | –
23 | COc1cc(C)c(CN2CC=C(c3ccc(F)cc3)CC2)cc1C | -1.1% (inactive) | –
24 | CCOC(=O)c1c(/N=C/C2C(=O)NC(=S)NC2=O)sc2c1CCC2 | 81.3% (active) | –
25 | O=C1NC(=O)N(Cc2ccccc2)C(=O)/C1=C/C=C/c1ccco1 | 146% (inactive) | –

Row | Compound | inhibition (at 20 µM) | inhibition [1] [%]
26 | COc1ccc(NC(=O)CN2C3CCC2CC(O)(c2cccnc2)C3)cc1OC (stereo not drawn) | -0.5% (inactive) | –
27 | COc1ccc(N2C(=O)NC(=O)/C(=C/c3ccc([N+](=O)[O-])s3)C2=O)cc1 | 35.4% (inactive) | –
28 | CC12CN3CCN(CC(C3)C1O)C2 (stereo not drawn) | -2.7% (inactive) | –
29 | O=c1c2ccccc2[nH]c(=S)n1-c1ccc(Br)cc1 | -0.2% (inactive) | –
30 | Cc1ccc(N2C(=O)NC(=O)/C(=C\c3cc(C)n(-c4sc5c(c4C#N)CCCC5)c3C)C2=O)cc1 | 52.2% (active) | –
31 | O=C1NC(=O)N(Cc2ccc(F)cc2)C(=O)/C1=C/c1cccs1 | -3.9% (inactive) | –
32 | CN1CCN(Cc2cn3cccnc3n2)CC1 | -0.4% (inactive) | –
33 | O=C(c1cccnc1)C1CCCN(Cc2nc(-c3cnccn3)no2)C1 (stereo not drawn) | -0.9% (inactive) | –
34 | NCCc1c[nH]c2ccc(OCc3ccccc3)cc12 | -1.2% (inactive) | –
35 | Cn1cc(C(=O)c2ccccc2)c2ccccc21 | -2% (inactive) | –
36 | CNC(C(=O)c1ccccc1)C(OC)c1cccc([N+](=O)[O-])c1 (stereo not drawn) | 1.8% (inactive) | –
37 | COc1ccccc1/C=N/N=C(/N)N[N+](=O)[O-] | 2.7% (inactive) | –
38 | CN1C(=O)C(=Cc2ccc(N3CCCCCC3)cc2)C(=O)N(C)C1=O | 16.5% (inactive) | –
39 | COc1ccc(CN2CCN(Cc3ccccc3)CC2)c(OC)c1 | -1.2% (inactive) | –
40 | CCCOP(=O)(OCCC)C(NC(=O)c1cc(OC)c(OC)c(OC)c1)c1ccccc1 (stereo not drawn) | -1.1% (inactive) | –
41 | Cc1cccc(N2C(=O)NC(=O)/C(=C\c3ccc4c(c3)CCCN4Cc3ccccc3)C2=O)c1 | 48.8% (inactive) | –
42 | COCCOC(=O)C1=C(C)OC(N)=C(C(=O)OC)C12C(=O)Nc1ccccc12 (stereo not drawn) | -2% (inactive) | –
43 | COc1ccc(OC(=O)N(C)C)c(CN(C)C)c1 | 0.5% (inactive) | –
44 | CCN(CC)C(=O)c1ccc(NC(=O)CN2CCc3cc(OC)c(OC)cc3C2)cc1 | -1.3% (inactive) | –
45 | CN(C)c1ccc(/C=C2/C(=O)NC(=O)N(Cc3ccco3)C2=O)cc1 | 42.7% (inactive) | –
46 | CN1CCC(N2CC3CC(C2)c2cccc(=O)n2C3)CC1 (stereo not drawn) | 1.9% (inactive) | –
47 | Cc1ccc(N2C(=O)NC(=O)/C(=C\C=C\c3ccco3)C2=O)cc1 | 75.4% (inactive) | 16.3
48 | Cc1cccc(N2C(=O)NC(=O)/C(=C\c3cc(C)n(-c4sc5c(c4C#N)CCCC5)c3C)C2=O)c1C | 22% (inactive) | –
49 | O/N=C1/C(=C\c2ccccc2)N2CCC1CC2 | 9.6% (inactive) | –
50 | CCOC(=O)c1c(/N=C/C2C(=O)NC(=O)NC2=O)sc2c1CCC2 | 6.8% (inactive) | –
